Four compounds from ChEMBL document CHEMBL1961873, “Compounds: GSK PKIS; Assays: Nanosyn kinase panel” (2012) can be followed below.

Test [1] concerns the target Ribosomal protein S6 kinase alpha-6 (Homo sapiens) (UniProt Q9UK32). To be noted: at 1 µM.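 Further: each value is a mean inhibition of RSK4 from a GSK PKIS panel screen.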
Test [2] deals with T1, Serine/threonine-protein kinase Sgk1 (Homo sapiens) (UniProt O00141).
T1 sequence (whole entry): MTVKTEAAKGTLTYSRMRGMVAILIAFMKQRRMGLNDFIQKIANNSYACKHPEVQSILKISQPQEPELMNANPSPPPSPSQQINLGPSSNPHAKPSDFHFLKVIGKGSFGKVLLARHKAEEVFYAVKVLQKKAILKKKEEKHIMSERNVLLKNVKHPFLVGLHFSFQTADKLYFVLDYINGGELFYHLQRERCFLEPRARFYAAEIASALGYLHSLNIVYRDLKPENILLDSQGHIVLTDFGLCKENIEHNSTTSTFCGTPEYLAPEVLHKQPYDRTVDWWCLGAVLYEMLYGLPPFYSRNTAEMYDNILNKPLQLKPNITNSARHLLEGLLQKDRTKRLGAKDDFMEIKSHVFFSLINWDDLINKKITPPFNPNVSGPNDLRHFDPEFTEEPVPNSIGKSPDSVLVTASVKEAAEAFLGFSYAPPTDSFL
Conditions: at 0.1 µM.

The target of test [3] is T1, Serine/threonine-protein kinase Sgk1 (Homo sapiens). To be noted: at 1 µM.
In test [4] the target is T2, Serine/threonine-protein kinase Sgk2 (Homo sapiens) (UniProt Q9HBY8).
T2 sequence (whole entry): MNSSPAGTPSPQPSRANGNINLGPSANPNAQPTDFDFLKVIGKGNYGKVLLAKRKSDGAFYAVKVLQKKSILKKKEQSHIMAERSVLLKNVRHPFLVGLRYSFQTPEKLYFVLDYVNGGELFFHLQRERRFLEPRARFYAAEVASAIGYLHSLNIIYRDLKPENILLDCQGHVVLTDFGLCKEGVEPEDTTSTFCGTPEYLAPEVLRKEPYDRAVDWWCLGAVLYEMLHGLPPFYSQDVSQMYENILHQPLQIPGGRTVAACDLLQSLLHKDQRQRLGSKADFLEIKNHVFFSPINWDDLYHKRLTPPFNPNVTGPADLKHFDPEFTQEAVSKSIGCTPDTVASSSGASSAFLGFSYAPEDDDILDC
Conditions: at 0.1 µM.

In test [5] the target is T2, Serine/threonine-protein kinase Sgk2 (Homo sapiens). Conditions: at 1 µM.
Test [6] concerns the target T3, Serine/threonine-protein kinase Sgk3 (Homo sapiens) (UniProt Q96BR1).
T3 sequence (whole entry): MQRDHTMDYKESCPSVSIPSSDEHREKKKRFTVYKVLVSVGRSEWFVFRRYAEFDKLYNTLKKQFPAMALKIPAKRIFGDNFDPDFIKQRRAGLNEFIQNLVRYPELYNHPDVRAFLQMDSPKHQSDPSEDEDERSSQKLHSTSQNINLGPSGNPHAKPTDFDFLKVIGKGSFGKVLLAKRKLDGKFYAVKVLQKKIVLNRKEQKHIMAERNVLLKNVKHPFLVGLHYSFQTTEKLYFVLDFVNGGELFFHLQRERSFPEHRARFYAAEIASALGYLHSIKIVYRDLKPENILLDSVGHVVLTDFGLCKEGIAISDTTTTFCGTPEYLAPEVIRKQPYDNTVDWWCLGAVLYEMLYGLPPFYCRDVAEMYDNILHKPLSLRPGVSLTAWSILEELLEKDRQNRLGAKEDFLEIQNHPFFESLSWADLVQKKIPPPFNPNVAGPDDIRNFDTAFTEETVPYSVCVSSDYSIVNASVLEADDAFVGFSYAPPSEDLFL
To be noted: at 0.1 µM.

Test [7] has as its target T3, Serine/threonine-protein kinase Sgk3 (Homo sapiens). To be noted: at 1 µM.
In test [8] the target is 5'-AMP-activated protein kinase catalytic subunit alpha-1 (Homo sapiens) (UniProt Q13131). To be noted: at 0.1 µM.
Test [9] has the same target. To be noted: at 1 µM.
Test [10] concerns the target 5'-AMP-activated protein kinase catalytic subunit alpha-2 (Homo sapiens) (UniProt P54646). Conditions: at 0.1 µM.
Test [11] has the same target. Conditions: at 1 µM.
Test [12] concerns the target T4, NUAK family SNF1-like kinase 1 (Homo sapiens) (UniProt O60285).
T4 sequence (whole entry): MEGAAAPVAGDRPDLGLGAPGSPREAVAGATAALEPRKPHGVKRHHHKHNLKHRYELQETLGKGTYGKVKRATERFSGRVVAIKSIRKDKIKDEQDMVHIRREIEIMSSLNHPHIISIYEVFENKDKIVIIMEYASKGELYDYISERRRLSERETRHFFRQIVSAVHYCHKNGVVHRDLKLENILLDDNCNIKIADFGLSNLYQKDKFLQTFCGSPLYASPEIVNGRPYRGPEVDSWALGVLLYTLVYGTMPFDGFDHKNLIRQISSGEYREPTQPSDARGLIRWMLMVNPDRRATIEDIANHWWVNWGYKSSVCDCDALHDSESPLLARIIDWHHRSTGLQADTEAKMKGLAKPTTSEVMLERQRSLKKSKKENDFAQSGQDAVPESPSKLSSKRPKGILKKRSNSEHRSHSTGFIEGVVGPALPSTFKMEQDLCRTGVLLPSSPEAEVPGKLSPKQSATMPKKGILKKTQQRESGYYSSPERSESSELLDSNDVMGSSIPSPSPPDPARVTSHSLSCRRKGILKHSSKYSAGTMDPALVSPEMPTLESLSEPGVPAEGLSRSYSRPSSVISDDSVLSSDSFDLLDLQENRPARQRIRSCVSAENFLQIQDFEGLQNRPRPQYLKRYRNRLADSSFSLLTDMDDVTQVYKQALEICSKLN
To be noted: at 0.1 µM.

Test [13] addresses T4, NUAK family SNF1-like kinase 1 (Homo sapiens). Conditions: at 1 µM.
The target of test [14] is T5, Serine/threonine-protein kinase BRSK1 (Homo sapiens) (UniProt Q8TDC3).
T5 sequence (whole entry): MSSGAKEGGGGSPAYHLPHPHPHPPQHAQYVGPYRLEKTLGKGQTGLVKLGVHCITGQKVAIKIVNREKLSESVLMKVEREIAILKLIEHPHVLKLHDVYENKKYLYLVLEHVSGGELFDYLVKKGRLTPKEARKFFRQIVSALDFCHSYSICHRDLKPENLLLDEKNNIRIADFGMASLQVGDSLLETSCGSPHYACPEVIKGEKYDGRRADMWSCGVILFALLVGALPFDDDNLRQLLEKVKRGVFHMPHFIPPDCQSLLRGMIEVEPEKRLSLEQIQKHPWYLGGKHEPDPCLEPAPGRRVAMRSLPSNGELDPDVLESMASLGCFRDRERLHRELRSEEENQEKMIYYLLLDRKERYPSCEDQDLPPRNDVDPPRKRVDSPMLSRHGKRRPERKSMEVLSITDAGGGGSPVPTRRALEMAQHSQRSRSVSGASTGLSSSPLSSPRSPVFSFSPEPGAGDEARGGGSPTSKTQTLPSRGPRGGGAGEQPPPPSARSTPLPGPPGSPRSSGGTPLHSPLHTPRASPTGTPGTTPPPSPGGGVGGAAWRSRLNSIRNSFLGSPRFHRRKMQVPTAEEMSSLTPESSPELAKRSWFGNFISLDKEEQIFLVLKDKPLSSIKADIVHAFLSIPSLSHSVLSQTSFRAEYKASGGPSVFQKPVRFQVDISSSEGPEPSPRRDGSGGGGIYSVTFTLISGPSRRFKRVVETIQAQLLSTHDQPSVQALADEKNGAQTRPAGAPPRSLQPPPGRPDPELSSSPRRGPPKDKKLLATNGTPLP
Conditions: at 0.1 µM.

The target of test [15] is T5, Serine/threonine-protein kinase BRSK1 (Homo sapiens). Conditions: at 1 µM.
Test [16] concerns the target T6, Serine/threonine-protein kinase BRSK2 (Homo sapiens) (UniProt Q8IWQ3).
T6 sequence (whole entry): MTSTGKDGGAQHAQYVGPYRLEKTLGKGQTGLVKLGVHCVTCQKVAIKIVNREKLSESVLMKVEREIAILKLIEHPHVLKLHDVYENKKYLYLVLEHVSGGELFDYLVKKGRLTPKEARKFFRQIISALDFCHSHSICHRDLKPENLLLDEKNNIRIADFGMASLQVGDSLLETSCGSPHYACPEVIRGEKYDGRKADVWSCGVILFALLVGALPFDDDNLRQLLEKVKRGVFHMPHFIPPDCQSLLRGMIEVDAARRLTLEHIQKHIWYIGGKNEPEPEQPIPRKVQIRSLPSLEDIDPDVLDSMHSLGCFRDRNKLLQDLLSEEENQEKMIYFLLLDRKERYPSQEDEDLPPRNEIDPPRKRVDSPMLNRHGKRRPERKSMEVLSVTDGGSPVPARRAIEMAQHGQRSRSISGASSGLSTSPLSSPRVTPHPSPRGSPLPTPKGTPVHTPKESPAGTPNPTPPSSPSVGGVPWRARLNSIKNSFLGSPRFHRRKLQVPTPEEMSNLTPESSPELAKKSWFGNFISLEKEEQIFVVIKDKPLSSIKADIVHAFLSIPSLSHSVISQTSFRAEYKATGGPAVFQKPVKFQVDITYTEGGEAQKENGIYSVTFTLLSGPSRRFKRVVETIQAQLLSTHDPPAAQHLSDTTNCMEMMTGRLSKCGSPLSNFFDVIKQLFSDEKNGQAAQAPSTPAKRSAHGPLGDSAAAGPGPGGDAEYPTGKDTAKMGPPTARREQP
To be noted: at 0.1 µM.

In test [17] the target is T6, Serine/threonine-protein kinase BRSK2 (Homo sapiens). To be noted: at 1 µM.
Test [18] has as its target Calcium/calmodulin-dependent protein kinase type 1D (Homo sapiens) (UniProt Q8IU85). Conditions: at 0.1 µM.
The target is the same in test [19]. Conditions: at 1 µM.
For test [20], the target named is Calcium/calmodulin-dependent protein kinase type II subunit alpha (Homo sapiens) (UniProt Q9UQM7). To be noted: at 0.1 µM.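 Further: reported values are averages (mean inhibition of CAMK2A).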
Sequence of Calcium/calmodulin-dependent protein kinase type II subunit alpha (Homo sapiens) (Q9UQM7 whole entry): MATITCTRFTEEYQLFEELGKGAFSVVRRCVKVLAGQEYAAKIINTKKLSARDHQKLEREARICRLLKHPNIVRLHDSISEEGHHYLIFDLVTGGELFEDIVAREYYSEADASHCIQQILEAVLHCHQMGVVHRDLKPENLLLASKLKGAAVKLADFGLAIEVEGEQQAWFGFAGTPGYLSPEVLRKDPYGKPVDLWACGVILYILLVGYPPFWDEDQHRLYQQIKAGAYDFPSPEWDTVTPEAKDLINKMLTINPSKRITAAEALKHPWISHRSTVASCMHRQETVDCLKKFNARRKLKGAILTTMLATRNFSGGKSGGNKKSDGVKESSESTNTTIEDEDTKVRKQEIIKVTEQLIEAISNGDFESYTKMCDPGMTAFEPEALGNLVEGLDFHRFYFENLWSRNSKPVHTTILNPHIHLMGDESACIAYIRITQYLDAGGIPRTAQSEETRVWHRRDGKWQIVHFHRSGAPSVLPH

Sequence of 5'-AMP-activated protein kinase catalytic subunit alpha-1 (Homo sapiens) (Q13131 whole entry, looked up): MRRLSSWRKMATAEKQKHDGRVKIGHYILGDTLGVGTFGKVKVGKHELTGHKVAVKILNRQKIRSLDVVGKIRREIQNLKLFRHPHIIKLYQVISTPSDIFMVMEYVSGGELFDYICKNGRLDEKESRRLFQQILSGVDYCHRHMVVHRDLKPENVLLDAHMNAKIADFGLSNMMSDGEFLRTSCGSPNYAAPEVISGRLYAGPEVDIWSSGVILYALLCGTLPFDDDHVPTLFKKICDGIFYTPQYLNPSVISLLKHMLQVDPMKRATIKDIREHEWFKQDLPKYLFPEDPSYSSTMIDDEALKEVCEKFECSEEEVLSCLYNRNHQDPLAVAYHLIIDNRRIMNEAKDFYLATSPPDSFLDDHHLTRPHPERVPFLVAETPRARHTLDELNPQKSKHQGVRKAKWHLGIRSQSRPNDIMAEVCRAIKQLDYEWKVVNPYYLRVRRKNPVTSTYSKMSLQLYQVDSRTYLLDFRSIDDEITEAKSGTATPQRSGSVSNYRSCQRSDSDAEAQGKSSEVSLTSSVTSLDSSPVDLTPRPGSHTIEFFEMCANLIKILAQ
Sequence of Calcium/calmodulin-dependent protein kinase type 1D (Homo sapiens) (Q8IU85 whole entry, looked up): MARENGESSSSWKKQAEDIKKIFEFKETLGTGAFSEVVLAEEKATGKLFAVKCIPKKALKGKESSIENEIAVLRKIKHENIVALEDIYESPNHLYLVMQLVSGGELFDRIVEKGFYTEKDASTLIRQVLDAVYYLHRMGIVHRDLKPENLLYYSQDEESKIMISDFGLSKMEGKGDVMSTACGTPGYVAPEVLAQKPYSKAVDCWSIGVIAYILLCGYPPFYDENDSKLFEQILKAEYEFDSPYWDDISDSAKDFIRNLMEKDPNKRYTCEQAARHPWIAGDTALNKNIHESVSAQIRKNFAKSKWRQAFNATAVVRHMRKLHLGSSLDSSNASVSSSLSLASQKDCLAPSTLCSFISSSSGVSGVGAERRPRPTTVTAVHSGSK
Sequence of 5'-AMP-activated protein kinase catalytic subunit alpha-2 (Homo sapiens) (P54646 whole entry, looked up): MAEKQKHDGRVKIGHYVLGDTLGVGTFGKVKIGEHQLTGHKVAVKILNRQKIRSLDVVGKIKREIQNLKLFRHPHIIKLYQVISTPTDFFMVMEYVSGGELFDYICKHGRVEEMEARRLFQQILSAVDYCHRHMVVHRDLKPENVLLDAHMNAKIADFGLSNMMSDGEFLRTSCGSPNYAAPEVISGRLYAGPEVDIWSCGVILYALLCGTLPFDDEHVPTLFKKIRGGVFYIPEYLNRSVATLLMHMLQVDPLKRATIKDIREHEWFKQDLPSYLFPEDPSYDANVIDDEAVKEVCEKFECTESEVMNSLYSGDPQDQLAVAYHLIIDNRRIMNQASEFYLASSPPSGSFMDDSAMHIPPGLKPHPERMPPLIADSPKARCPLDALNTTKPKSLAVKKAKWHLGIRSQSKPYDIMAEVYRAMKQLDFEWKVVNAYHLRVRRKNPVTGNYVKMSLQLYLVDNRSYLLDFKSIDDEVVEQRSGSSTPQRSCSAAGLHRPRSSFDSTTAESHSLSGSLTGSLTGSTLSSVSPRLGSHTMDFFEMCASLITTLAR
Sequence of Ribosomal protein S6 kinase alpha-6 (Homo sapiens) (Q9UK32 whole entry): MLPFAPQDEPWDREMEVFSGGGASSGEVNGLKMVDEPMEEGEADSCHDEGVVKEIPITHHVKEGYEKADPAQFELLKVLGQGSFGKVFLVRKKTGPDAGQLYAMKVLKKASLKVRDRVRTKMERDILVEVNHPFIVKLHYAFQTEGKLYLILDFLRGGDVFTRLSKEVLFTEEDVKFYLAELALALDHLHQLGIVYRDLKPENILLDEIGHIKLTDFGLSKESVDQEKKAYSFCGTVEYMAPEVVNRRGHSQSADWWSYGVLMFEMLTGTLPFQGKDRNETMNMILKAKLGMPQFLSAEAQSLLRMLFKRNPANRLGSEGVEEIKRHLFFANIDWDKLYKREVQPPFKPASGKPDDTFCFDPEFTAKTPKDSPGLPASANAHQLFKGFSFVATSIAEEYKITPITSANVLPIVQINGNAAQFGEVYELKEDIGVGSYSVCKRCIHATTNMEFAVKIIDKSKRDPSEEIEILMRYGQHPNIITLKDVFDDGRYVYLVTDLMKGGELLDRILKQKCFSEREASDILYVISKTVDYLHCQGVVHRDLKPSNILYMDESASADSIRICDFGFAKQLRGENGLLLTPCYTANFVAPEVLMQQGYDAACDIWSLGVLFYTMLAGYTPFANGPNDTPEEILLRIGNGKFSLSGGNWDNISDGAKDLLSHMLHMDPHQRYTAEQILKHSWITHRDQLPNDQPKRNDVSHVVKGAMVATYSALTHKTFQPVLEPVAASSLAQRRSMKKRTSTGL

What is called inhibition is the drop in the measured response relative to a control, in per cent. For `N#Cc1c(NC(=O)c2ccccc2F)sc2c1CCCC2`, the inhibition in test [1] was 0.41%; in [2], 0.71%; in [3], 0.65%; in test [4] it was -4.27%; in test [5], -5.49%; in test [6], -2.68%. The inhibition in [7] is -2.69%; in test [8], -0.84%; in test [9], 0.73%; in test [10] it was 1.26%; in [11], 0.55%; in [12], 2.6%. In addition, the inhibition in test [13] was 3.42%; in test [14], 0.36%; in test [15], 1.62%; in test [16] it was 1.76%; in [17], 3.8%; in test [18], -0.22%. Moreover, the values for the inhibition in [19] and in test [20] were 0.3% and -2.24%, respectively.

As for `Nc1nccc(C#Cc2cncnc2Nc2ccc(OCc3cccc(F)c3)c(Cl)c2)n1`, the inhibition was 1% in [1]; 2.17% in test [2]; 2.96% in test [3]; 1.54% in [4]; 3.69% in test [5]; 2.12% in test [6]. Also, the inhibition in test [7] came to 3.95%; in test [8] it was 3.13%; in [9], 5.37%; in [10], 1.22%; in [11], 6.02%; in test [12], 2.82%. Also, the inhibition in [13] is 9.68%; in test [14], 3.95%; in test [15], 8.92%; in test [16] it was 4.89%; in test [17], 10.8%; in test [18], -0.54%. Moreover, the results for the inhibition in [19] and in test [20] were 2.27% and 3.24%, respectively.

On to `Oc1cccc(-c2nc(-c3ccccc3)[nH]c2-c2ccncc2)c1`, for which the inhibition was 2.67% in [1]; 0.98% in test [2]; 4.8% in test [3]; 1.32% in test [4]; 4.97% in test [5]; 3.71% in test [6]. The inhibition in test [7] was found to be 1.35%; in test [8], 2.62%; in test [9], 3.13%; in [10] it was 3.23%; in [11], 4.6%; in test [12], 0.46%. Besides, the inhibition was 2.27% in test [13]; -0.48% in [14]; 1.89% in test [15]; 1.98% in test [16]; 4.34% in test [17]; 0.26% in test [18]. The inhibition in [19] came out at 1.01%; in test [20], 3.36%.

For the compound `[O-][S+]1CCN(Cc2ccc(-c3ccc4ncnc(Nc5ccc(OCc6ccccc6)c(Cl)c5)c4c3)o2)CC1`, the inhibition in test [1] was -0.67%; in test [2], 2.48%; in test [3], 1.69%; in [4], -2.36%; in [5] it was 1.12%; in [6] it was 0.45%. For the same compound, the inhibition in test [7] was 1.38%; in [8], 0.09%; in [9], 1.19%; in test [10], 2.56%; in test [11], 1.22%; in [12], -2.45%. Moreover, the inhibition was -2.99% in test [13]; 0.95% in [14]; 0.18% in [15]; 1.49% in test [16]; 2.79% in test [17]; -0.14% in test [18]. In addition, the inhibition in test [19] is 0.11%; in [20] it was -0.84%.
